Reference: PubChem BioAssay (EPA / NIEHS)
Inconclusive results are not listed. Active and inactive are the calls of the source. How the source made its calls, unless noted: active means hit-call score of the fitted dose curve at least 0.9, where 1 is the maximum; inactive means score below 0.9.

Experiments:
[1] = CCTE_Padilla_ZF_Score.General: CCTE's 144 Hour Post-fertilization zebrafish Assay Score for General Malformation, Padilla Lab (AID 2284411)
Procedure, shortened: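 Malformation, death and hatching were scored at 6 dpf by two blinded observers under a stereo microscope. Embryos were dosed singly from 6-8 hpf in sealed plates of 10% Hanks' at 26C and rinsed on 5 dpf; DMSO baseline.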

[2] = tested on: SRY-box transcription factor 17 (SOX17) Protein Expression, Deisenroth Lab, SOX17 (gene 64321); assay: CCTE_Deisenroth_DEVTOX-GLR_Endo_SOX17: CCTE's DevTox GLR-Endo Assay Evaluation of SRY-box transcription factor 17 (SOX17) Protein Expression, Deisenroth Lab (AID 2284413)
Procedure, shortened: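 Fluorescent microscopy of a SOX17 reporter in RUES2-GLR pluripotent cells scored endoderm differentiation after 48 h and two 24-h-spaced exposures. Values are percent change in SOX17+ population against 0.2% DMSO, n=4 experimental replicates.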

[3] = tested on: Brachyury (BRA) Protein Expression, TBXT (gene 6862); assay: CCTE_Deisenroth_DEVTOX-GLR_Endo_BRA: CCTE's DevTox GLR-Endo Assay Evaluation of Brachyury (BRA) Protein Expression, Deisenroth Lab (AID 2284417)
Procedure, shortened: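 Endpoint is the fraction of BRA reporter-positive cells over total nuclei, corrected by subtracting the 0.2% DMSO value. Chemicals (1 nM - 200 uM, 10 points) were dosed twice during 48 h differentiation of RUES2-GLR cells, read by imaging.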

[4] = CCTE_Deisenroth_DEVTOX-GLR_Endo_CellCount: Viability Assessment in CCTE's DevTox GLR-Endo Assay, Deisenroth Lab (AID 2284420)
Procedure, shortened: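 Human pluripotent RUES2-GLR line; 24 h pre-seed; 48 h endoderm-directed differentiation; 2 doses, q24h; 10 conc., 1 nM - 200 uM; fix + nuclear dye; 5 fields/well imaged; readout = nuclei count, % change vs 0.2% DMSO; n=4.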

[5] = tested on: SRY-box transcription factor 17 (SOX17) Protein Expression, Deisenroth Lab, SOX17 (gene 64321); assay: CCTE_Deisenroth_DEVTOX-GLR_Pluri_SOX17: CCTE's DevTox GLR-Pluri Assay Evaluation of SRY-box transcription factor 17 (SOX17) Protein Expression, Deisenroth Lab (AID 2284427; active means hit-call score of the fitted dose curve at least 0.9, where 1 is the maximum)
Procedure, shortened: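 Human RUES2-GLR pluripotent line; 24 h seeding, 48 h defined-media differentiation, 2 doses q24h, 10 conc 1 nM - 200 uM. Fix, nuclear stain, image 5 fields/well. Endpoint = %SOX17+ minus 0.2% DMSO; n=4.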

[6] = CCTE_Padilla_ZF_Score.Spine: CCTE's 144 Hour Post-fertilization zebrafish Assay Score for Spine Malformation, Padilla Lab (AID 2284407)
Procedure, shortened: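 Spine malformation scored at 6 dpf by two independent blinded observers under stereomicroscope, after static sealed exposure from 6–8 hpf at 26C in Hanks' solution with rinse on 5 dpf. Positive-direction fit against DMSO control.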

[7] = CCTE_Padilla_ZF_Score.Swim_bladder: CCTE's 144 Hour Post-fertilization zebrafish Assay Score for Swim Bladder Malformation, Padilla Lab (AID 2284408)
Procedure, shortened: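 Swim bladder inflation scored at 6 dpf by two blinded observers under a stereo microscope. Exposure ran from 6–8 hpf in sealed wells of 10% Hanks' at 26C, with rinsing at 5 dpf; DMSO served as baseline.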

[8] = CCTE_Padilla_ZF_Score.Position: CCTE's 144 Hour Post-fertilization zebrafish Assay Score for Position, Padilla Lab (AID 2284409)
Procedure, shortened: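 Wild-type zebrafish embryos (with chorions) exposed singly from 6–8 hpf in sealed wells of Hanks' solution at 26C, rinsed at 5 dpf. At 6 dpf, blinded assessors scored abnormal water-column position by brightfield stereomicroscopy, relative to DMSO.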

[9] = CCTE_Padilla_ZF_Score.Tail: CCTE's 144 Hour Post-fertilization zebrafish Assay Score for Tail Malformation, Padilla Lab (AID 2284414)
Procedure, shortened: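 Tail malformations were scored at 6 dpf by two blinded assessors under a stereo microscope. Chorionated embryos had been exposed from 6-8 hpf in sealed wells of 10% Hanks' at 26 C, then rinsed free of chemical at 5 dpf.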

[10] = CCTE_Padilla_ZF_Score.Any: CCTE's 144 Hour Post-fertilization zebrafish Assay Score for Any Mortality or Malformation, Padilla Lab (AID 2284416)
Procedure, shortened: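 Wild-type zebrafish embryos with chorions, one per well in 10% Hanks' from 6–8 hpf, dosed in sealed plates at 26 C, 14:10 h light:dark; rinsed at 5 dpf; blinded scoring at 6 dpf for death or malformation, versus DMSO.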

Measured: AC50

Cc1c([N+](=O)[O-])cc2c(c1[N+](=O)[O-])C(C)(C)CC2(C)C
active: [1] 2.8 µM

O=c1ssc(Cl)c1Cl
inactive: [1]

O=P1(N(CCCl)CCCl)NCCCO1 (stereo not given)
inactive: [2] | [3] | [4] | [5]

NC(=O)C(F)(F)C(F)(F)F
inactive: [6] | [7] | [8] | [1] | [9] | [10]

COC(=O)C(F)(F)C(F)(F)OC(F)(C(F)(F)F)C(F)(F)OC(F)=C(F)F (stereo not given)
inactive: [6] | [7] | [8] | [1] | [9] | [10]

OCC(F)(F)OC(F)(F)C(F)(F)OC(F)(F)CO
inactive: [6] | [7] | [8] | [1] | [9] | [10]

c1ccc2c(c1)sc1ccccc12
inactive: [1]

CC(C)Nc1ccc(Nc2ccccc2)cc1
active: [1] 2.6 µM

FC(F)(F)C(F)(C(F)(F)F)C(F)(F)C(F)(F)CC1CO1 (stereo not given)
inactive: [6] | [7] | [8] | [1] | [9] | [10]

CCOP(=S)(OCC)SCSc1ccc(Cl)cc1
active: [1] 8.15 µM

CC(O)C(F)(F)C(F)(F)F (stereo not given)
inactive: [6] | [7] | [8] | [1] | [9] | [10]

OCC(F)(F)OC(F)(F)C(F)(F)OC(F)(F)C(F)(F)OC(F)(F)F
inactive: [6]
active: [7] 27.5 µM | [8] 34.4 µM | [1] 16.2 µM | [9] 20.2 µM | [10] 27.5 µM

O=C(O)C(F)(OC(F)(F)C(F)(F)C(F)(F)F)C(F)(F)F (stereo not given)
inactive: [6] | [7] | [8] | [1] | [9] | [10]

O=C(O)C=CC(F)(C(F)(F)F)C(F)(F)F
inactive: [6] | [7] | [8] | [1] | [9] | [10]

CC(C)(C)c1ccccc1OP(=O)(Oc1ccccc1)Oc1ccccc1
active: [1] 8.75 µM

O=C(O)C(F)(F)OC(F)(F)C(F)(F)OC(F)(F)F
inactive: [6] | [7] | [8] | [1] | [9] | [10]

CCOP(=S)(OCC)SCS(=O)(=O)CC
active: [1] 65.2 µM

O=S1(=O)OCC2C(CO1)C1(Cl)C(Cl)=C(Cl)C2(Cl)C1(Cl)Cl (stereo not given)
active: [1] 0.165 µM

OCC(F)(F)OC(F)(F)C(F)(F)OC(F)(F)C(F)(F)OC(F)(F)CO
inactive: [6] | [7] | [8] | [1] | [9] | [10]

N#Cc1c(-c2ccc(Cl)cc2)[nH]c(C(F)(F)F)c1Br
inactive: [1]

O=P(OCC(Br)CBr)(OCC(Br)CBr)OCC(Br)CBr (stereo not given)
active: [1] 2.01 µM

Nc1ccc([N+](=O)[O-])cc1Cl
inactive: [1]

O=C(O)C(F)(F)OC(F)(F)C(F)(F)OC(F)(F)C(=O)O
inactive: [6] | [7] | [8] | [1] | [9] | [10]

C=CC(=O)OCC(F)(F)C(F)F
active: [1] 7.91 µM | [10] 9.85 µM
inactive: [6] | [7] | [8] | [9]

O=S(=O)(F)C(F)(F)C(F)(F)C(F)(F)C(F)(F)C(F)(F)C(F)(F)C(F)(F)C(F)(F)F
inactive: [6] | [7] | [8] | [1] | [9] | [10]

O=C(O)C(F)(F)C(F)(F)C(=O)O
inactive: [6] | [7] | [8] | [1] | [9] | [10]

CCCCC(CC)COP(=O)(Oc1ccccc1)Oc1ccccc1 (stereo not given)
active: [1] 3.23 µM
